# Data published in paper PMC7862700, “An all-to-all approach to the identification of sequence-specific readers for epigenetic DNA modifications on cytosine”.
# Columns and labels:
# Test in all cases: DAPPL (digital affinity profiling via proximity ligation, sequencing); 10 mM Tris-HCl pH 7.5, 50 mM NaCl, 1 mM DTT, 4% glycerol, room temperature, 30 min; GST-TFs on glutathione beads, 16-mer random dsDNA library, 0.1% formaldehyde crosslink after washing; high values mean tight binding
# FLI1 = biological target: T1, FLI1 (Homo sapiens, UniProt Q01543 1-452); conditions: protein: recombinant; tags: N-terminal GST; dsDNA, one strand shown
# T1 sequence: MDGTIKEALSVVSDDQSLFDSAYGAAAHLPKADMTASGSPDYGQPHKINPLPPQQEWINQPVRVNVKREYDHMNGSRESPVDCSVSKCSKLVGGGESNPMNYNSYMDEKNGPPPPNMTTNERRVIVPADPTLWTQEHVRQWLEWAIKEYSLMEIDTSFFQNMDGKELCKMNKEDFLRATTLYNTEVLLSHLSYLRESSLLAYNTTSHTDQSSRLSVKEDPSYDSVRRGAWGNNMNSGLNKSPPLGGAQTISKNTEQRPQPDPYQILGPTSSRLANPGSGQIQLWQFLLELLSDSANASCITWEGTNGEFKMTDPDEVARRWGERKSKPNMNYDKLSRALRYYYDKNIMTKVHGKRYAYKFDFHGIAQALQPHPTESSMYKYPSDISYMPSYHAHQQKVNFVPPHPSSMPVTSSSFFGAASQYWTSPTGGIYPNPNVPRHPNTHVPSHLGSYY
# Method in brief: (§1)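 A tag-only sample was pooled with DNA-barcoded human transcription factors that had been expressed in yeast as GST fusions and captured on glutathione beads. The pools were incubated for 30 min at room temperature with 200 nmole of a random double-stranded 16-mer DNA library in Tris/NaCl/DTT/glycerol buffer, then washed, crosslinked with 0.1% formaldehyde, proximity-ligated (BsaI/T4 ligase, 1 h, 37 °C), PCR-amplified and sequenced on an Illumina NextSeq500. Binding signal is each hexamer's read frequency for a factor divided by its frequency for the tag-only sample.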
# ELK1 = biological target: T2, ELK1 (Homo sapiens, UniProt P19419 1-428); conditions: protein: recombinant; tags: N-terminal GST; dsDNA, one strand shown
# T2 sequence: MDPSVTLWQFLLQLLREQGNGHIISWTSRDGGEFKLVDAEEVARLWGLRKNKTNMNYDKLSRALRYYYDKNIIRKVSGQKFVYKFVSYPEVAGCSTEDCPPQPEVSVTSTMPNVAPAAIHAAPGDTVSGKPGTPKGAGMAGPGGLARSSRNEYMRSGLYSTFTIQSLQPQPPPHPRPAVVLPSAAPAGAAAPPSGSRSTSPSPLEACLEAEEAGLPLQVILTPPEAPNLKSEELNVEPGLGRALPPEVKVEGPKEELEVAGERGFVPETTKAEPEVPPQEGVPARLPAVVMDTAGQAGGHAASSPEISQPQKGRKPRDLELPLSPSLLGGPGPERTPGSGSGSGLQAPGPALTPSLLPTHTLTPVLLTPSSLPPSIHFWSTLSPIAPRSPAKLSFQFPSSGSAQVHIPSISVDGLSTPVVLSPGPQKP
# Method in brief: as §1
# GABPA = biological target: T3, GABPA (Homo sapiens, UniProt Q06546 1-454); conditions: protein: recombinant; tags: N-terminal GST; dsDNA, one strand shown
# T3 sequence: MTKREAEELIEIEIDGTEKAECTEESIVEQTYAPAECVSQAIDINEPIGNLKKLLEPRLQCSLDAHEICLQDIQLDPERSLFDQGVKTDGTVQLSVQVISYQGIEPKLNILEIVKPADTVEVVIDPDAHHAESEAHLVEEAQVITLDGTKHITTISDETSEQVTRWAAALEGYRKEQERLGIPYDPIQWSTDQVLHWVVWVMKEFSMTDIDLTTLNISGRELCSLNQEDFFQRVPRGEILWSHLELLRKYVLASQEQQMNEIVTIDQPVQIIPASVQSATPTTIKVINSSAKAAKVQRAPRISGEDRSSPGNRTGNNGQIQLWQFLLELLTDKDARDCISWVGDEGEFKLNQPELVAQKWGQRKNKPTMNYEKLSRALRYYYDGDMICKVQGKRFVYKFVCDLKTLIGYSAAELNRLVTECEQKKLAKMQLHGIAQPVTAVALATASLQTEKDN
# Method in brief: as §1
# ERG = biological target: T4, ERG (Homo sapiens, UniProt P11308 1-479); conditions: protein: recombinant; tags: N-terminal GST; dsDNA, one strand shown
# T4 sequence: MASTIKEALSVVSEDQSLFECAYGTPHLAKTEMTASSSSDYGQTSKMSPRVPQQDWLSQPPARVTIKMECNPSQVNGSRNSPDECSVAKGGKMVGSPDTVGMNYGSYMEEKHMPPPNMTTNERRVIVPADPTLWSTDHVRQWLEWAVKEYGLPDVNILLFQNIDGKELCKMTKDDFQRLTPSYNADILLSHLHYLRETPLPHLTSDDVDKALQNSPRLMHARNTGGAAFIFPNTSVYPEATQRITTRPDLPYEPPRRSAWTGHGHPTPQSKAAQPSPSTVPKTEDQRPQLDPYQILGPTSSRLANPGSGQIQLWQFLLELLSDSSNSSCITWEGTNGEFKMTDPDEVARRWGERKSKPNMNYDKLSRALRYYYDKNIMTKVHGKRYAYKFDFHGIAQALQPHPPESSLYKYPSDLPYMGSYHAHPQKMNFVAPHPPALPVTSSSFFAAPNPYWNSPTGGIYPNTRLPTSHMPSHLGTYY
# Method in brief: as §1
# ELF1 = ELF1 (Homo sapiens, UniProt P32519 1-619); conditions: protein: recombinant; tags: N-terminal GST; dsDNA, one strand shown
# Method in brief: as §1
# EHF = biological target: T5, EHF (Homo sapiens, UniProt Q9NZC4 1-300); conditions: protein: recombinant; tags: N-terminal GST; dsDNA, one strand shown
# T5 sequence: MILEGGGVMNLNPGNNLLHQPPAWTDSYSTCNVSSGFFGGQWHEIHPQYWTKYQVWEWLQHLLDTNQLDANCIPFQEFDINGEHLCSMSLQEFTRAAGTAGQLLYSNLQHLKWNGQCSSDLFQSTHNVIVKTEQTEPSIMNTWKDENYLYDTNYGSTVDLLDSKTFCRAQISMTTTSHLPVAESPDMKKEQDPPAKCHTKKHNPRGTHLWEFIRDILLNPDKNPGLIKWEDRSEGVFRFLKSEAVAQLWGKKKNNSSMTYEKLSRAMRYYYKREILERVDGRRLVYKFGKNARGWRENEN
# Method in brief: as §1
# SPI1 = SPI1 (Homo sapiens, UniProt P17947 1-270); conditions: protein: recombinant; tags: N-terminal GST; dsDNA, one strand shown
# Method in brief: as §1
# SPIB = SPIB (Homo sapiens, UniProt Q01892 1-262); conditions: protein: recombinant; tags: N-terminal GST; dsDNA, one strand shown
# Method in brief: as §1
# ELK3 = biological target: T6, ELK3 (Homo sapiens, UniProt P41970 1-407); conditions: protein: recombinant; tags: N-terminal GST; dsDNA, one strand shown
# T6 sequence: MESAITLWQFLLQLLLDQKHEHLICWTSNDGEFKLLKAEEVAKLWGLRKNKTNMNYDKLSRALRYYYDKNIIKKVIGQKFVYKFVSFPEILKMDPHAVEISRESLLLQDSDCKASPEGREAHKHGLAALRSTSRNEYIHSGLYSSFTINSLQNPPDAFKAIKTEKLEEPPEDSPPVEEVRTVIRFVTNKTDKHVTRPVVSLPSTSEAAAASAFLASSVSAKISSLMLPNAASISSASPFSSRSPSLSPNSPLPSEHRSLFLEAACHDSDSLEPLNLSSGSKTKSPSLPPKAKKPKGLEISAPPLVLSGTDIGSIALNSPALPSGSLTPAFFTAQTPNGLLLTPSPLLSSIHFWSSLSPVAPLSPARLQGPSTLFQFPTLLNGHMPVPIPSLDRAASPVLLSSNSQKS
# Method in brief: as §1
# FEV = biological target: T7, FEV (Homo sapiens, UniProt Q99581 1-238); conditions: protein: recombinant; tags: N-terminal GST; dsDNA, one strand shown
# T7 sequence: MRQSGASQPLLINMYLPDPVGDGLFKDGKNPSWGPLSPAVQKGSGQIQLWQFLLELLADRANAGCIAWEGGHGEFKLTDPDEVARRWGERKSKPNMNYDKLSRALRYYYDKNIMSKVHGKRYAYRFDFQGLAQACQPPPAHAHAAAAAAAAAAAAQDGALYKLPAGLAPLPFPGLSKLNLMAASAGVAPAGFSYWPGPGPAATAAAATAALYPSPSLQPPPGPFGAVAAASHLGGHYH
# Method in brief: as §1
# ETV5 = ETV5 (Homo sapiens, UniProt P41161 1-510); conditions: protein: recombinant; tags: N-terminal GST; dsDNA, one strand shown
# Method in brief: as §1
# HSF1 = HSF1 (Homo sapiens, UniProt Q00613 1-529); conditions: protein: recombinant; tags: N-terminal GST; chain copies: 3; dsDNA, one strand shown
# Method in brief: as §1
# ELF4 = ELF4 (Homo sapiens, UniProt Q99607 1-663); conditions: protein: recombinant; tags: N-terminal GST; dsDNA, one strand shown
# Method in brief: as §1
# ELK4 = biological target: T8, ELK4 (Homo sapiens, UniProt P28324-2 1-405); conditions: protein: recombinant; tags: N-terminal GST; dsDNA, one strand shown
# T8 sequence: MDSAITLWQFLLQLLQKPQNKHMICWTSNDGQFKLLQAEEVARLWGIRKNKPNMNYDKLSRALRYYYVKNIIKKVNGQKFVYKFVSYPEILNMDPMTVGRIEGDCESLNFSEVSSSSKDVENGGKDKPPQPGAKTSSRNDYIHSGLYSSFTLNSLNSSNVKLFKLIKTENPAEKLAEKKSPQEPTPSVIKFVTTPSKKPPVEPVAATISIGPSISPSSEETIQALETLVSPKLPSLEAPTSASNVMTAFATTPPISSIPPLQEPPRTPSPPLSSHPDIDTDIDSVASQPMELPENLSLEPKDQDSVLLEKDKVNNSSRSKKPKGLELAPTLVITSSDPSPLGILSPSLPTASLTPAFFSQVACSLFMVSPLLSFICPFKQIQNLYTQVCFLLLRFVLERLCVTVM
# Method in brief: as §1
# ETV2 = biological target: T9, ETV2 (Homo sapiens, UniProt O00321 1-342); conditions: protein: recombinant; tags: N-terminal GST; dsDNA, one strand shown
# T9 sequence: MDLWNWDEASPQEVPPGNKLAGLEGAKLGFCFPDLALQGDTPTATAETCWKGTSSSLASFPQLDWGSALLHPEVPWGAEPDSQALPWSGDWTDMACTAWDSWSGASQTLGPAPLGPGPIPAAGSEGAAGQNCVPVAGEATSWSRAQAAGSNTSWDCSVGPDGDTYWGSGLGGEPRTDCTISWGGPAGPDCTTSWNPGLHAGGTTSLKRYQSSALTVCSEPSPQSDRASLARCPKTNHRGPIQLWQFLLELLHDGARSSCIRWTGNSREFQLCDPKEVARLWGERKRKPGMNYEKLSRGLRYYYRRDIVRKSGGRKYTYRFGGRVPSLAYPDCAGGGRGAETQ
# Method in brief: as §1
# ELF3 = biological target: T10, ELF3 (Homo sapiens, UniProt P78545 1-371); conditions: protein: recombinant; tags: N-terminal GST; dsDNA, one strand shown
# T10 sequence: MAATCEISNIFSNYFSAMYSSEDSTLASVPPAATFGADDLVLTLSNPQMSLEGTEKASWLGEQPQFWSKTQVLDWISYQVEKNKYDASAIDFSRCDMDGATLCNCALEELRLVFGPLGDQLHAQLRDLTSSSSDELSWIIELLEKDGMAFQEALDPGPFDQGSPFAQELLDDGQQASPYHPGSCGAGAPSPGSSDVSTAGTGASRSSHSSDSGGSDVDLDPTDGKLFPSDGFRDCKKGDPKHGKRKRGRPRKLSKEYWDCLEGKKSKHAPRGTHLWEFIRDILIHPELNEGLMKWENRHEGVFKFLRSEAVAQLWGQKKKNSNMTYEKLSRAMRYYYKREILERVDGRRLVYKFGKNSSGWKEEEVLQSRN
# Method in brief: as §1
# CRX = CRX (Homo sapiens, UniProt O43186 1-299); conditions: protein: recombinant; tags: N-terminal GST; dsDNA, one strand shown
# Method in brief: as §1
# ETV1 = ETV1 (Homo sapiens, UniProt P50549 1-477); conditions: protein: recombinant; tags: N-terminal GST; dsDNA, one strand shown
# Method in brief: as §1
# ELF4, sequence (Q99607 whole entry): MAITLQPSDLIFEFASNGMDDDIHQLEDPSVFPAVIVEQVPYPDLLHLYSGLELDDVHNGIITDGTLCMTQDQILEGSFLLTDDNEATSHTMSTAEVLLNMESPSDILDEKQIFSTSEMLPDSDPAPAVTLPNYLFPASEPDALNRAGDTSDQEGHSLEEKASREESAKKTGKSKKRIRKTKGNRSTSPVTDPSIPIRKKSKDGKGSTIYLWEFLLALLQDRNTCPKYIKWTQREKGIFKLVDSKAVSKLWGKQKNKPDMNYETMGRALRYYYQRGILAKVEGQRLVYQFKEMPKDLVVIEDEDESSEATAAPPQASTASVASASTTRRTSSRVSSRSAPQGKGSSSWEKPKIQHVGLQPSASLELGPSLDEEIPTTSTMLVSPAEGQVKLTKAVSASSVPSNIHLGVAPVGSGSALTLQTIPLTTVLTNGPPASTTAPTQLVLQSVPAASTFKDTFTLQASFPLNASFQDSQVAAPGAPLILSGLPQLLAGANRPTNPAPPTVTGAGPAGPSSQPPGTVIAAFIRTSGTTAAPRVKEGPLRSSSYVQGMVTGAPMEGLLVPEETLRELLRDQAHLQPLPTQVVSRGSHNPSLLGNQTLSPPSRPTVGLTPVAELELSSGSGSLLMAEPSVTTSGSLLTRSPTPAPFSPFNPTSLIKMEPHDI
# SPIB, sequence (Q01892 whole entry): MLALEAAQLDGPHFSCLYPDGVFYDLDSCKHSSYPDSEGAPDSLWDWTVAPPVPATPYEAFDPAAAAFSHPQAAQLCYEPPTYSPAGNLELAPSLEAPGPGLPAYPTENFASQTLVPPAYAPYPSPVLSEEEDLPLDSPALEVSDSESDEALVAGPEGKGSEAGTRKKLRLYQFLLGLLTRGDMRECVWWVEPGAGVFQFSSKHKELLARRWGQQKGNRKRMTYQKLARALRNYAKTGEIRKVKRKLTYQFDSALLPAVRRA
# ELF1, sequence (P32519 whole entry): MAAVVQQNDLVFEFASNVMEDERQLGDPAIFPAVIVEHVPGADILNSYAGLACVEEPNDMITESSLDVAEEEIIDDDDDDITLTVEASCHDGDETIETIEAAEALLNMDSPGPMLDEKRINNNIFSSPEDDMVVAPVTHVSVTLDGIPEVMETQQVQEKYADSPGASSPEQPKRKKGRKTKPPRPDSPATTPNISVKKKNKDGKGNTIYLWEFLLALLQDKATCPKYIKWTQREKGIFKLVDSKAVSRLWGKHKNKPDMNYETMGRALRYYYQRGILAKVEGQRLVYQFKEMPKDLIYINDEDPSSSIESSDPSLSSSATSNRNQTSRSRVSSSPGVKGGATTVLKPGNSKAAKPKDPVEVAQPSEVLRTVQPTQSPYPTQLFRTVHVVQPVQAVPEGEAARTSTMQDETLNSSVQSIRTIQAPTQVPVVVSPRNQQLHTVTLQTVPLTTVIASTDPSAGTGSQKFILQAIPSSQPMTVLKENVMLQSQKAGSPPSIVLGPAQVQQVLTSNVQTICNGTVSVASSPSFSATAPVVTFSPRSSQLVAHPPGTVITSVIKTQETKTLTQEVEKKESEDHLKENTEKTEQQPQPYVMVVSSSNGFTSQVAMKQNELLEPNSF
# ETV1, sequence (P50549 whole entry): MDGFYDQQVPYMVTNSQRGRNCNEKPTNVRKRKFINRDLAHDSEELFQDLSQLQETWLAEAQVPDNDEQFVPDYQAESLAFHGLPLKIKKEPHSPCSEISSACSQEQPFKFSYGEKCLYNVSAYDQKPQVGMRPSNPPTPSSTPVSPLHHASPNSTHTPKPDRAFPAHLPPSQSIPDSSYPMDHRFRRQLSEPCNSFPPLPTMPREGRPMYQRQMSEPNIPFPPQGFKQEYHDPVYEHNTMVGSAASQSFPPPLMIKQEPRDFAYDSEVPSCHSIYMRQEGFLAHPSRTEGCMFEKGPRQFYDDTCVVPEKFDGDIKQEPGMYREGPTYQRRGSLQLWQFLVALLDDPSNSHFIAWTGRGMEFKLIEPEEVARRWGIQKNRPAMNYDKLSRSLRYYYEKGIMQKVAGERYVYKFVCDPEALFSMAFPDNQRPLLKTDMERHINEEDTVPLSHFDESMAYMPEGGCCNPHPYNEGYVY
# HSF1, sequence (Q00613 whole entry): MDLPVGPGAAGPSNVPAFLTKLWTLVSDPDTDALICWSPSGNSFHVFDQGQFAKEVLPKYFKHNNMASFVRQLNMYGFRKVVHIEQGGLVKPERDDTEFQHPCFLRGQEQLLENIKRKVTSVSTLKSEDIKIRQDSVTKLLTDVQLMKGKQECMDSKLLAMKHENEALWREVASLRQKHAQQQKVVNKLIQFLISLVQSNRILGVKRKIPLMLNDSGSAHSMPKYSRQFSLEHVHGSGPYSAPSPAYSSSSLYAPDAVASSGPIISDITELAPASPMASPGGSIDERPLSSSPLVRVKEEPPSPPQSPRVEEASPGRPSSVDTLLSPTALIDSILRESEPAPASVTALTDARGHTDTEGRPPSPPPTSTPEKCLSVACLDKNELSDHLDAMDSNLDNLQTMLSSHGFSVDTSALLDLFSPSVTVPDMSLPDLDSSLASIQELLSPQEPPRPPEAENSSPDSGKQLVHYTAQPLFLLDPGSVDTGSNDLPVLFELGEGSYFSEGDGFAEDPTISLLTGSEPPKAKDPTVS
# ETV5, sequence (P41161 whole entry): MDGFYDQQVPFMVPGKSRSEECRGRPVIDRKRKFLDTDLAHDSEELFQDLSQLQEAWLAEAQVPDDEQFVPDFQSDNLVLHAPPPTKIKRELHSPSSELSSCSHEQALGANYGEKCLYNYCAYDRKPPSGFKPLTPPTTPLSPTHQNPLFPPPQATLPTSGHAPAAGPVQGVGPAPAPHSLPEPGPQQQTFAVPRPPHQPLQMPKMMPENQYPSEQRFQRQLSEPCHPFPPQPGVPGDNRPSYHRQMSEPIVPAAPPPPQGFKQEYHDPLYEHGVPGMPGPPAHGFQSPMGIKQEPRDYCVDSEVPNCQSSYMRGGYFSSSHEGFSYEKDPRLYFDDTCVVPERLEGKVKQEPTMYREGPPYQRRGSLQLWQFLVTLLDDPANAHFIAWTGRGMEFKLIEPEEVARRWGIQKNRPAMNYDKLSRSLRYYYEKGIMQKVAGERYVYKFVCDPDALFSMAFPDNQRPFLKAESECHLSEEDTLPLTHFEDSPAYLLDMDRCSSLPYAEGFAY
# CRX, sequence (O43186 whole entry): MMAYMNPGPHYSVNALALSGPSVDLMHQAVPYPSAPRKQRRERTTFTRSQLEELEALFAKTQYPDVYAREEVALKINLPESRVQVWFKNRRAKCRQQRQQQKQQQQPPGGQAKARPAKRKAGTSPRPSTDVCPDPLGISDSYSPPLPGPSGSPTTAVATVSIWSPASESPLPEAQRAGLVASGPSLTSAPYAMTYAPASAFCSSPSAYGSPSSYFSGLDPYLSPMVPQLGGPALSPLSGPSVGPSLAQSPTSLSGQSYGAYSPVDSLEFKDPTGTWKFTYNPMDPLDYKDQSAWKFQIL
sequence,measurement,setting,value
TAACCA,binding signal,FLI1,"1.12 fold enrichment (6-mer frequency, TF over GST control)"
same,binding signal,ELK1,"1.12 fold enrichment (6-mer frequency, TF over GST control)"
same,binding signal,GABPA,"1.08 fold enrichment (6-mer frequency, TF over GST control)"
same,binding signal,ERG,"1.12 fold enrichment (6-mer frequency, TF over GST control)"
same,binding signal,ELF1,"1.11 fold enrichment (6-mer frequency, TF over GST control)"
same,binding signal,EHF,"1.15 fold enrichment (6-mer frequency, TF over GST control)"
same,binding signal,SPI1,"1.06 fold enrichment (6-mer frequency, TF over GST control)"
same,binding signal,SPIB,"1.11 fold enrichment (6-mer frequency, TF over GST control)"
same,binding signal,ELK3,"1.16 fold enrichment (6-mer frequency, TF over GST control)"
same,binding signal,FEV,"1 fold enrichment (6-mer frequency, TF over GST control)"
same,binding signal,ETV5,"1.06 fold enrichment (6-mer frequency, TF over GST control)"
same,binding signal,HSF1,"1.16 fold enrichment (6-mer frequency, TF over GST control)"
same,binding signal,ELF4,"1.16 fold enrichment (6-mer frequency, TF over GST control)"
same,binding signal,ELK4,"1.04 fold enrichment (6-mer frequency, TF over GST control)"
same,binding signal,ETV2,"1.12 fold enrichment (6-mer frequency, TF over GST control)"
same,binding signal,ELF3,"1.1 fold enrichment (6-mer frequency, TF over GST control)"
same,binding signal,CRX,"1.31 fold enrichment (6-mer frequency, TF over GST control)"
same,binding signal,ETV1,"1.02 fold enrichment (6-mer frequency, TF over GST control)"
